From PubChem BioAssay
HTT aggregate: reduces HttQ103-GFP aggregates in PC12 cells; PC12 HttQ103-GFP aggregates, Acumen cytometry, 40 h; Potency, µM (top dose mostly 46.1 µM), without a hit: top-dose activity change, negative = inhibition, usual class: inhibitors; actives 1.1% (n = 220,000); also: % is scaled to controls: 0 for no effect and ±100 for the full control effect; nearly all actives have a fitted effect of over 60% in size
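Multiplexed with ATP-based cell death, this channel scores GFP aggregates in PC12 cells expressing inducible HTTex1-Q103-GFP. Induction used 100 nM tebufenozide; compounds were tested in concentration series.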
TGFb inhibitor: TGF-b pathway inhibition; HepG2 CAGA-GFP TGF-b/SMAD3 reporter, GFP fluorescence, 18 h; TGF-beta stimulated, 500 pg/mL final; Potency, µM (doses to about 46.1 µM), for inactives: top-dose activity, negative = inhibition, usual class: inhibitors; actives 1.2% (n = 410,000); also: % is scaled to controls: 0 for no effect and ±100 for the full control effect; nearly all actives have a fitted effect of over 65% in size
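Inhibition of TGF-beta-driven CAGA-GFP reporter expression in HEPG2 cells is measured by cellular GFP fluorescence after 18 h stimulation with 500 pg/mL recombinant TGF-beta in 1% FBS medium at 37 degrees C.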
HepG2 viability: counter-screen for TGF-b inhibitors: cytotoxicity in HepG2 cells; HepG2 CAGA-GFP viability, ATP luminescence, 18 h; Potency, µM (series often up to 46.1 µM), inactives show top-dose activity change, negative = cytotoxicity, most hits filed as cytotoxic; AID 588856; actives 0.76% (n = 410,000)
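HepG2 CAGA-GFP cells (1000/well, DMEM with 1% FBS) received compound, then TGF-beta at 500 pg/mL final, and were incubated 18 hours at 37 degrees C. Viability was read by CellTiter-Glo luminescence. Media-only wells were set as complete cell-killing and DMSO as no toxicity.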
ATXN viability: cell viability loss in ATXN counter-screen. Potency, µM (top dose mostly 56.7 µM), hits mostly cytotoxic. actives 0.49% (n = 400,000). AID 651635. S2 cells (HEK-293 line with an ATXN2-luciferase reporter) viability, CellTiter-Fluor protease fluorescence, 24 h; also: nearly all actives have a fitted effect of over 40% in size
HTT ATP protect: Huntington cell model cytoprotection by ATP luminescence. Potency, µM (highest dose often 56.4 µM), without a hit: cytoprotection (ATP increase), usual class: activators. PC12 HTT-Q103 induced, cytoprotection, ATP luminescence, 40 h. AID 1471. actives 0.14% (n = 230,000); also: % of control where 0% means no effect; nearly all actives have a fitted effect of over 45% in size
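PC12 cells with ecdysone-inducible HTT exon 1 Q103-GFP, induced with 100 nM tebufenozide and co-treated with library compounds in a dose series (1536-well, 1500 cells/well). Cytoprotection read as ATP content by ATPlite luminescence.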
ATXN2 expr inh: reduces ATXN2 reporter expression in HEK-293 cells. AID 1745845. HEK-293 ATXN2-luciferase reporter, luminescence, 24 h. Potency, µM (highest dose often 57 µM), inactives show at the highest dose activity change, negative = inhibition, most hits filed as inhibitors. actives 0.72% (n = 360,000); also: % is scaled to controls: 0 for no effect and ±100 for the full control effect; nearly all actives have a fitted effect of over 55% in size
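ATXN2-luciferase reporter cells (luciferase flanked by upstream and downstream ATXN2 gene portions) were treated 24 h at 37 °C with compounds at up to 57 uM. SteadyGlo luminescence gave expression; GF-AFC fluorescence gave viability.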
* hit, by the source's call; i = inactive; u = inconclusive; x = no result shown; ! = not active in a repeat; [ ] = remark or other dose. Only some compounds are listed: those with a hit (about 2.8% of all), similar ones and a draw of the others. Calls follow the shape of the dose curve; as a rule, active = well fitted curve in the direction sought with a large enough effect; inconclusive = small, poorly fitted or top-dose-only effect, or another doubt; inactive = no such curve, though single readings can be large; an effect the other way counts as inactive or inconclusive. Potency is read from the fitted curve at half-maximal effect.

SMILES	HTT aggregate	TGFb inhibitor	HepG2 viability	ATXN viability	HTT ATP protect	ATXN2 expr inh
Cc1cc([N+](=O)[O-])ccc1NCc1ccc2ccccc2c1	3%	20µM*	-7%	i	10%	5%
C[C@H](CSC(=O)c1ccccc1)C(=O)N1C[C@@H](Sc2ccccc2)C[C@H]1C(=O)O	x	x	x	i	x	x
COc1ccc(NC(=O)COc2ccccc2C(=O)Nc2ccccc2)cc1	x	17%	-10%	x	x	x
COc1cc(NCCCCCCN)c2ncccc2c1OC	x	0%	-7%	u	x	16µM*
CCc1ccc(NC(=O)COC(=O)c2ccccc2OCC(=O)N(C)C)cc1	x	-30%	-38%	x	x	x
Fc1ccc(C(c2ccc(F)cc2)N2CCNCC2)cc1	x	x	x	i	x	-11%
O=C(N/C(=C/C=C/c1ccccc1)C(=O)N1CCCCC1)c1ccc([N+](=O)[O-])cc1	-8%	u	2%	1.5µM*	-48%	2%
COCc1c(C(=O)NC2CCCC2)cnn1-c1nccc(-c2cc(C)sc2C)n1	x	x	x	i	x	x
COc1cc(/C=N/NC(=O)c2ccncc2)ccc1OCCN1CCCCC1	-8%	6%	7%	i	x	5%
C[C@@H]1C[C@](C)(C(=O)c2ccco2)C=C1c1ccco1	x	x	x	x	-44%	x
C[C@@H]1CCC2[C@](C)(CO)[C@@H](O)CC[C@]2(C)[C@]12CCC(CO)(CCO)O2 (stereo partly drawn)	x	x	x	x	-15%	x
CCCCCN=Cc1c(C)[nH]n(-c2nc3ccccc3s2)c1=O	-6%	-15%	1.4µM*	i	-135%	13µM*
CC(C)C[C@H](NC(=O)[C@@H](NC(=O)N[C@@H](Cc1ccccc1)C(=O)O)[C@H]1CCN=C(N)N1)C(=O)N[C@H](C=O)Cc1ccccc1	x	x	x	x	-1%	x
COc1ccc(CNC(=O)Nc2nc(C(N)Cc3ccc(Cl)cc3)cs2)cc1 (stereo not drawn)	x	u	-94%	i	x	u
CCn1c(C)nc2cc(S(=O)(=O)C(F)(F)C(F)C(F)(F)F)ccc21 (stereo not drawn)	7.1µM*	u	-32%	i	-37%	-8%
O=C(NNC(=O)c1ccc(Oc2cc(Cl)cc(Cl)c2)o1)c1ccccc1	-3%[9.22 µM]	20µM*	-84%	u	-22%[10 µM]	x
CC(C)Cc1ccc([C@@H](C)C(=O)NS(C)(=O)=O)cc1	22%	x	x	x	7%	x
O=C(N/N=C/c1ccccc1O)C1CC(=O)N(c2ccc(Cl)cc2)C1 (stereo not drawn)	x	-28%	-13%	i	x	6.3µM*
CCCCCCCCCCCCc1ccc(S(=O)(=O)Nc2nncs2)cc1	x	x	x	x	x	3%
Cc1cc(/C=N/n2cnnc2)c(C)n1-c1ccc(OCc2ccc(Cl)cc2)cc1	2.5µM*	u	-24%	u	-63%	-19%
CN(CC(=O)Nc1cccc(F)c1)C(=O)c1cn(-c2ccccc2)nc1-c1ccc(F)cc1	x	22µM*	-48%	u	x	x
O=C(N/N=C/c1cc([N+](=O)[O-])ccc1O)c1ccc(COc2ccc3c(c2)CCC3)o1	x	4.5µM*	-49%	u	x	7.9µM*
COc1cc(OC)cc(-c2cc3nc(C)c(CCC(=O)O)c(C)n3n2)c1	30%	0%	0%	i	-19%	0.71µM*
COc1cc(NS(=O)(=O)c2cc(Br)cc3c2N(C(=O)C2CC2)CC3)cc(OC)c1	x	2.2µM*	-23%	x	x	x
CC1CC=CC2C1C(=O)N(Cc1ccccc1)C2c1ccc(/C=C/c2ccccc2)cc1F (stereo not drawn)	x	-19%	-11%	x	x	x
C[C@@H]1CNCCN1S(=O)(=O)c1cccc2cnccc12	x	x	x	x	13µM*!	x
O=C(O)c1cc(O)c2c(c1)[C@@H]([C@H]1c3cc(C(=O)O)cc(O)c3C(=O)c3c(O[C@@H]4O[C@H](CO)[C@@H](O)[C@H](O)[C@H]4O)cccc31)c1cccc(OC3O[C@H](CO)[C@@H](O)[C@H](O)[C@H]3O)c1C2=O (stereo partly drawn)	x	11µM*	-39%	u	x	0%
CN1CCN(C2Cc3ccccc3Sc3cc(C(F)(F)F)ccc32)CC1 (stereo not drawn)	x	u	20µM*	x	x	u
